According to PubChem BioAssay (NCI):
Compounds without any hit were thinned out: in the full panel of roughly 83,000, 20% have a hit.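 Testing used 96-well plates and a 48-hour single-concentration exposure. Example: -40 means 40% of the starting cells died.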 The source made the active and inactive calls. The calls were made as follows: active = growth percent below 10; inactive = the rest.

test system: SF-539 CNS; experiment: NCI-60 one-dose screen, 48 h (100 = growth as untreated, 0 = no growth, -100 = all killed); settings: 10 µM

| Compound | growth |
| --- | --- |
| CCNC1(NC#N)CCCCC1 | 105% (inactive) |
| CC(=O)Nc1ccc(Sc2ccc(NC(C)=O)cc2)cc1 | 92% (inactive) |
| O=C(Nc1ccc(CN2CCOCC2)cc1)c1ccc(-c2cc(Cl)ccc2Cl)o1 | 88.3% (inactive) |
| COc1cccc(C(=O)NNc2nc(N3CCN(C4CCCCC4)CC3)nc(N3CCN(C(c4ccccc4)c4ccccc4)CC3)n2)c1 | 61.7% (inactive) |
| Oc1cc(O)c(Br)cc1Br | 96.4% (inactive) |
| CS(=O)(=O)Nc1ccc(Nc2c3ccccc3nc3cc(Cl)ccc23)cc1 | 30.7% (inactive) |
| c1ccc(C2CCCCC2)c(OCCCCCN2CCNCC2)c1 | 68.7% (inactive) |
| Cc1nnc2c3nnc(-c4ccc(Cl)cc4)n3c3ccccc3n12 | 92.2% (inactive) |
| Cc1ccc(C)c2c1sc1nc3n[nH]c(N)c3c(=N)n12 | 101% (inactive) |
| CCCc1ccnc(NS(=O)(=O)c2ccc(N)cc2)n1 | 71.8% (inactive) |
| CCc1ccc(Nc2cc(C)nc3nc(C)nn23)cc1 | 0.337% (active) |
| CN(C)c1ccc2c(c1)OC(N)=C(C#N)C2c1ccc2c(c1)CCO2 (stereo not given) | -0.663% (active) |
| CC(C)C[C@H](NC(=O)CCn1ccc2ccccc2c1=O)B(O)O | -11.4% (active) |
| COc1ccc(/C=C2\CCC3C(CCCC34OCCO4)C2=O)cc1 (stereo not given) | 88.8% (inactive) |
| COc1cc(-c2nc3ccc(C)cc3[nH]2)ccc1OCc1nnc(-c2ccc(CC(C)C)cc2)o1 | 91.7% (inactive) |
| COc1ccc(CSc2nc3cc(OC)c(OC)cc3c(=O)n2-c2ccc(OC)cc2OC)cc1 | 96.8% (inactive) |
| C[N+]1=C(/C=C/c2ccc(I)cc2)C(C)(C)c2ccccc21 | 98.7% (inactive) |
| c1ccc(OCCC[P+](c2ccccc2)(c2ccccc2)c2ccccc2)cc1 | 13.6% (inactive) |
| CCN1CCN(c2nc(NNC(=O)c3cccc(OC)c3)nc(N3CCN(C(c4ccccc4)c4ccccc4)CC3)n2)CC1 | 71.6% (inactive) |
| CNC(=O)c1cc(Oc2ccc(NC(=O)Nc3ccc(Cl)c(C(C)(C)C)c3)c(F)c2)ccn1 | 46.6% (inactive) |
| CCc1cc2n(n1)-c1ncc(C(=O)OC)cc1Oc1ccccc1-2 | 97.9% (inactive) |
| O=C(O)c1ccc(CNc2ccc(C(=O)CCl)cc2)cc1 | 102% (inactive) |
| CCN(CCCNC(=O)Cc1cc(=O)oc2cc(N(C)C)ccc12)CCNc1ccnc2cc(Cl)ccc12 | 25.2% (inactive) |

test system: UACC-257 melanoma; experiment: as above; settings: 10 µM

| Compound | growth |
| --- | --- |
| O=C1CC(c2cccc(-c3cccnc3)c2)=Nc2ccc(Br)cc2N1 | 38.5% (inactive) |
| CCCOCC(O)CNCCN (stereo not given) | 95.9% (inactive) |
| COc1ccc(C2C=C(c3ccc(Cl)c(Cl)c3)N=C3SC(C)=CN32)cc1 (stereo not given) | 109% (inactive) |
| COC(=O)c1cnc2c(c1)Oc1ccccc1-c1ccnn1-2 | 101% (inactive) |
| CCCCC(CC#N)(CCC)CCC | 110% (inactive) |
| COc1cc(OC)cc(N2CCN(C(=O)Nc3nc4cc(F)ccc4nc3OC)CC2)c1 | 72.7% (inactive) |
| CCOC(=O)Nc1ccc2c(c1)C(=O)N(CC)c1ccccc1O2 | 64.1% (inactive) |
| C=C[C@]1(C)C=C2C(=O)[C@@]3(O)OC(=O)[C@@]4(CCCC(C)(C)[C@H]34)[C@@]2(O)CC1 | -93% (active) |
| Cc1ccc2c3c(cccc13)-c1ccccc1C2=O | 101% (inactive) |
| CCN(CC)CCn1c(=N)n(CC(O)c2ccc(Cl)c(Cl)c2)c2ccccc21 (stereo not given) | -59.8% (active) |
| COc1cc(Nc2ccnc(N3CCN(c4ccnc5cc(Cl)ccc45)CC3)n2)cc(OC)c1 | 1.09% (active) |
| O=C1CC[C@@H](C(=O)N[C@H]2CSSC[C@@H](C(=O)NCCc3ccccc3)NC(=O)[C@H](Cc3ccccc3)NC(=O)[C@@H]3CCCN3C(=O)[C@@H]3CCCN3C2=O)N1 | 99.1% (inactive) |
| COc1cc(C(c2c[nH]c3ccccc23)N2CCCC2)ccc1OCc1ccccc1 (stereo not given) | 85.3% (inactive) |
| Cc1ccc(/C=C2\CN(Cc3cn(CCNc4ccnc5cc(Cl)ccc45)nn3)C/C(=C\c3ccc(C)cc3)C2=O)cc1 | -41.1% (active) |
| CCNC1(NC#N)CCCCC1 | 85.1% (inactive) |
| CC(=O)Nc1ccc(Sc2ccc(NC(C)=O)cc2)cc1 | 94.4% (inactive) |
| O=C(Nc1ccc(CN2CCOCC2)cc1)c1ccc(-c2cc(Cl)ccc2Cl)o1 | 49.4% (inactive) |
| COc1cccc(C(=O)NNc2nc(N3CCN(C4CCCCC4)CC3)nc(N3CCN(C(c4ccccc4)c4ccccc4)CC3)n2)c1 | 23.1% (inactive) |
| Oc1cc(O)c(Br)cc1Br | 102% (inactive) |

| Compound | growth |
| --- | --- |
| CS(=O)(=O)Nc1ccc(Nc2c3ccccc3nc3cc(Cl)ccc23)cc1 | 48% (inactive) |
| c1ccc(C2CCCCC2)c(OCCCCCN2CCNCC2)c1 | 19.9% (inactive) |
| Cc1nnc2c3nnc(-c4ccc(Cl)cc4)n3c3ccccc3n12 | 98.1% (inactive) |
| Cc1ccc(C)c2c1sc1nc3n[nH]c(N)c3c(=N)n12 | 104% (inactive) |
| CCCc1ccnc(NS(=O)(=O)c2ccc(N)cc2)n1 | 43.4% (inactive) |
| CCc1ccc(Nc2cc(C)nc3nc(C)nn23)cc1 | -84.8% (active) |
| CN(C)c1ccc2c(c1)OC(N)=C(C#N)C2c1ccc2c(c1)CCO2 (stereo not given) | 58% (inactive) |
| CC(C)C[C@H](NC(=O)CCn1ccc2ccccc2c1=O)B(O)O | 34.5% (inactive) |
| COc1ccc(/C=C2\CCC3C(CCCC34OCCO4)C2=O)cc1 (stereo not given) | 91% (inactive) |
| COc1cc(-c2nc3ccc(C)cc3[nH]2)ccc1OCc1nnc(-c2ccc(CC(C)C)cc2)o1 | 96.8% (inactive) |
| COc1ccc(CSc2nc3cc(OC)c(OC)cc3c(=O)n2-c2ccc(OC)cc2OC)cc1 | 93.4% (inactive) |
| C[N+]1=C(/C=C/c2ccc(I)cc2)C(C)(C)c2ccccc21 | 104% (inactive) |
| c1ccc(OCCC[P+](c2ccccc2)(c2ccccc2)c2ccccc2)cc1 | -10.9% (active) |
| CCN1CCN(c2nc(NNC(=O)c3cccc(OC)c3)nc(N3CCN(C(c4ccccc4)c4ccccc4)CC3)n2)CC1 | 45.9% (inactive) |
| CNC(=O)c1cc(Oc2ccc(NC(=O)Nc3ccc(Cl)c(C(C)(C)C)c3)c(F)c2)ccn1 | 20.7% (inactive) |
| CCc1cc2n(n1)-c1ncc(C(=O)OC)cc1Oc1ccccc1-2 | 104% (inactive) |
| O=C(O)c1ccc(CNc2ccc(C(=O)CCl)cc2)cc1 | 75% (inactive) |
| CCN(CCCNC(=O)Cc1cc(=O)oc2cc(N(C)C)ccc12)CCNc1ccnc2cc(Cl)ccc12 | 41.9% (inactive) |
